CBFb-RUNX1 inh = CBF-beta/RUNX1 interaction disruption | Potency, µM (doses to about 59.8 µM), for inactives: at the highest dose activity, negative = inhibition, usual class: inhibitors | AID 1477 | 230,000 tested, under 10 active | Q01196+Q13951 | AlphaScreen CBFb-His/RUNX1-biotin binding, biochemical; note: % of control where 0% means no effect
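Read-out: AlphaScreen. Format: His-CBF-beta with biotinylated RUNX1 (30 nM each) preincubated 20 min, compound 15 min, Ni-chelate plus streptavidin beads 90 min; room temperature throughout.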
TRPV1 PAM = enhances activation of the human vanilloid receptor TRPV1; 320,000 tested, 0.02% active; potentiation, % at 8.33 µM; TRPV1-expressing cells, Fluo-8 calcium influx, capsaicin EC20 potentiation; AID 540277; Q8NER1; in the data active = potentiation above about 80%; inconclusive = between about 30% and that limit; note: 0% is about no effect
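TRPV1-expressing cells were cultured overnight at 35.5C and loaded with Fluo-8 calcium dye for 40 to 90 min at room temperature. After a 10 s baseline, compound was added and calcium influx was read kinetically for 3 min (ex 480/em 520 nm).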
AT treatment = potential ataxia-telangiectasia treatments restoring KAP-1 phosphorylation | 320,000 tested, 0.19% active | Potency, µM (doses to about 57.5 µM), inactives show at the highest dose activation, actives largely listed as activators | F2112 A-T fibroblasts, KAP-1 phosphorylation AlphaLISA; neocarzinostatin DNA damage 30 min before lysis; note: potency is the fitted concentration of half-maximal effect; % of control where 0% means no effect; nearly all actives have a fitted effect of over 45% in size
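ATM-like activity read as KAP-1 phosphorylation via AlphaLISA donor/acceptor antibody pairs after lysis and 6 hr at 25C. Cells were ATM-null patient fibroblasts (F2112, hTERT), dosed 60 min, then exposed to the DSB inducer NCS for 30 min.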
Apoferritin bind = candidate novel general anesthetic via apoferritin binding | P02791 | apoferritin/1-aminoanthracene competitive binding, fluorescence | Potency, µM (series often up to 77.5 µM), for inactives: top-dose activity change, negative = displacement, most hits filed as inhibitors | 350,000 tested, 0.074% active; note: potency is the fitted concentration of half-maximal effect; % is set by controls: 0 for no effect and ±100 for the full control effect; nearly all actives have a fitted effect of over 20% in size
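Probe: 1-aminoanthracene (50% saturated, PBS). Protein: horse-spleen apoferritin, 10 uM. Incubation: 10 min, room temperature. Detection: 380 nm excitation, 535 nm emission. Analysis: normalized response, four-parameter Hill.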
TRPV1 agonist = agonists of human vanilloid receptor 1 (TRPV1). activation, % at 8.33 µM. TRPV1-expressing cells, Fluo-8 calcium influx, agonist mode. 320,000 tested, 0.19% active. Q8NER1; in the data active = activation above about 80%; inconclusive = between about 30% and that limit; note: 0% is about no effect
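Fluo-8 calcium influx in TRPV1-expressing cells, kinetic read (ex 480/em 520 nm). Compound added and read 3 min for agonist activity, followed by capsaicin at EC20 final and 2 min further read for enhancement.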
Starred values were filed as active, the others as inactive; ? = inconclusive; · = no result shown; [ ] = remark or other dose. A selection: hits, their analogues and other compounds. The true share with any hit is near 0.39%. Unless noted, calls come from the whole dose curve; as a rule, active = well fitted curve in the direction sought with a large enough effect; inconclusive = small, poorly fitted or top-dose-only effect, or another doubt; inactive = no such curve, though single readings can be large; an effect the other way counts as inactive or inconclusive.

SMILES	CBFb-RUNX1 inh	TRPV1 PAM	AT treatment	Apoferritin bind	TRPV1 agonist
COC(=O)N1C(=O)[C@@](c2ccccc2)(C2CCCC2)N1C(=O)OC	·	20	25µM*	-15%	14
CCOC(=O)[C@H]1[C@H]2COc3ccc(OC)cc3[C@@H]2N2C(=O)c3cc(F)c(F)cc3NC(=O)[C@@]12C	·	?	26%	·	92*
C/C=C\C1=CCCC1Nc1ncnc2ccc(-c3c(C)noc3C)cc12 (stereo not drawn)	-2%	·	·	-12%	·
O=C(Nc1ccc(NC(=O)c2ccc(Cl)c(S(=O)(=O)N3CCOCC3)c2)cc1)c1ccccc1	·	9	4%	-1%	-1
COCCNc1nc2c(c(=O)n(C)c(=O)n2C)n1Cc1cccc(C)c1	4%	15	8%	-15%	-4
CCCN1CCCC(c2cccc(S(C)(=O)=O)c2)C1 (stereo not drawn)	9%	·	·	12%	·
CC1CCCC(C)N1C(=O)Cc1ccccc1 (stereo not drawn)	-3%	0	2%	13µM*	0
COc1cc(NC(=O)Nc2cccc(C(C)=O)c2)cc(OC)c1OC	10%	-14	2%	0%	82*
COc1ccc(OCc2nnc3n2N=C(c2ccc(Br)cc2)CS3)cc1	-1%	·	31%	14µM*	·
Cc1cc(C)n(-c2ccc(S(=O)(=O)N3CCCC3)cc2[N+](=O)[O-])n1	-1%	28	8%	-8%	1
COc1cccc(-c2nnc3n2N=C(c2ccc(OC)cc2OC)CS3)c1	-19%	·	·	?	·
CCOc1ccc(C=C2SC(=O)N(CCN)C2=O)cc1	10%	·	·	-5%	·
O=C(Nc1nc2ccccc2[nH]1)c1cccc(S(=O)(=O)N2CCOCC2)c1	6%	-26	-2%	-15%	80*
CCOC(=O)C(=O)NC12CC3CC(CC(C3)C1)C2	2%	3	2%	?	5
N#CC1(P(=O)(c2ccccc2)c2ccccc2)CCCC1	·	111*	17%	10%	-4
CC(C)NC(=O)c1ccc2c(=O)n(CC3CCCO3)c(=S)[nH]c2c1 (stereo not drawn)	18%	143*	3%	-3%	-8
CCOc1ccc(CNC(=O)CCSCc2ccccc2F)cc1OC	1%	-9	-2%	-21%	104*
O=C(C1=C[C@@H](c2ccccc2)C[C@@H](OCc2ccc(CO)cc2)O1)N1CCCCCCC1	-9%	-27	-11%	-10%	88*
Cc1cccc(N2CCN(CC(=O)NCc3ccc(Cl)cc3)CC2)c1C	·	-4	14%	-5%	83*
Cc1ccc(NC(=O)c2cc(C(C)(C)C)nn2Cc2ccccc2)cc1	16%	5	4%	-4%	?
CCCCCCOc1ccc(C(=O)NCCCn2ccnc2)cc1	-5%	7	-1%	14µM*	?
Cc1ccccc1NCc1ccc([N+](=O)[O-])s1	·	?	2%	8.9µM*	5
O=C(N/N=C\c1ccc(F)cc1)c1ccc(F)cc1	23%	-22	0%	0%	82*
